Assay results reported in PubChem BioAssay AID652104 (National Center for Advancing Translational Sciences (NCATS), 2013).
The whole screen tested about 410,000 compounds, of which about 7,200 (1.8%) were called active. Not shown: some 7% with an inconclusive outcome. Calls follow the shape of the dose curve; as a rule, active = well fitted activation curve with a large enough effect; inconclusive = small, poorly fitted or top-dose-only effect, or another doubt; inactive = no such curve, though single readings can be large or run the other way. The sample as a whole holds a higher share of actives than the screen did.

Test: qHTS of TDP-43 Inhibitors; also: nearly all actives have a fitted effect of over 50% in size; as to growth rescue (activation): % of control where 0% means no effect
Conditions: TDP-43 expressing yeast growth rescue, BacTiter-Glo, 24 h; series mostly up to 46.1 µM; growth rescue (activation): at the top concentration
Procedure, shortened: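 Galactose-induced TDP-43 yeast, OD600=0.02, compound pinned; 24 hr, 30 deg C; BacTiter-Glo luminescence for growth. Inhibitors of TDP-43 toxicity read as activators.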
Potency is read from the fitted curve at half-maximal effect.

Growth rescue (activation), inactive:
CC(C)(C)C(=O)c1c(N)[nH]c(C(=O)c2ccccc2)c1-c1ccc(F)cc1 22.8%
CCOc1cc(CNC(=O)c2sc3ncnc(N(C)C4CCCCC4)c3c2C)ccc1OC 0%
O=C(CSc1ccccc1)Nc1cccc(S(=O)(=O)N2CCOCC2)c1 10.9%
O=C(NCc1ccc(Cl)cc1)c1cc2c(nc3sccn32)s1 -3.87%
COc1ccc(-c2cc(C(F)(F)F)n3nc(-c4ccccc4)cc3n2)cc1OC 0%
CCCNC(=O)CCC(=O)N1Cc2ccccc2Oc2ncccc21 7.07% [at 9.22 µM]
O=S1(=O)CCOC[C@H](Cc2ccccc2)N1Cc1ccccc1Br 11.1%
CC(=O)N1CCCc2cc(S(=O)(=O)N3CCC(C(=O)NC4CCCCC4)CC3)ccc21 19.1%
Cc1cc(C)cc(NC(c2nnc(-c3cccc(F)c3)o2)c2ccc(F)cc2Cl)c1 (stereo not drawn) 11.8%
CC(=O)Oc1ccc(-c2cccc(C(=O)N3CCCCC3)c2)cc1 -16% [at 1.82 µM]
COC(C[C@H](O)CC(=O)[C@@H](C)OCc1ccccc1)OC 18%
O=C(NCC1CCCO1)c1cc2c([nH]c3ccccc32)c(-c2ccc(F)cc2)n1 (stereo not drawn) 0%
CCc1cc2c(cc3c(=O)n(CC(=O)N4CCN(c5cc(Cl)ccc5C)CC4)ncn32)s1 11.6%
CC(=O)N(c1ccc2oc(=O)sc2c1)S(=O)(=O)c1ccc(C)cc1 -9.63%
Cc1ccc(C)n1-c1nnc(N2CCC(C(=O)NCc3ccccc3Cl)CC2)s1 7.93%
COc1ccc(CCNc2nc3c(-c4cccc(F)c4)nnn3c3ccccc23)cc1OC 17.4%
CCCC(=O)Nc1cc2nn(-c3ccccc3)nc2cc1C 20.7%
COc1ccc2c(c1)c1ncn(Cc3ccccn3)c(=O)c1n2C -11.4%
Cc1cc(Br)ccc1NC(=O)Cn1cnc2sc(C)c(S(=O)(=O)N3CCN(C)CC3)c2c1=O 2.06%
CN(Cc1ccccc1)C(=O)c1cc2c(=O)n(C)c3ccccc3c2s1 -22%
CCc1cccc(NC(=O)Cn2nc(CC)n3c(cc4cc(C)ccc43)c2=O)c1 10.2%
CC(NC(=O)c1cc(Sc2ccc(F)cc2F)nc2ccccc12)c1ccccc1 (stereo not drawn) 17.5%
COc1ccc(NC(=O)CCCN2C(=O)CCn3nc(-c4cn(C)c5ccccc45)cc32)cc1OC 14.9%
COc1ccc(NC(=O)CSc2nccn2C2CCCC2)cc1OC 8.04%
CCc1nnc(SCc2nc(-c3cccc(C)c3)oc2C)c2cc3sc(C)cc3n12 9.11%
CC(C)Sc1oc(-c2cccs2)nc1S(=O)(=O)c1ccc(Cl)cc1 3.2%
CCCCCn1c(=O)[nH]c2cc(C(=O)Nc3cc(C)cc(C)c3)ccc2c1=O 9.06%
CCN1CCc2nc3sc(C(=O)Nc4ccccc4OC(F)(F)F)c(N)c3cc2C1 7.69%
O=C1N(Cc2ccccc2)c2ccc(Cl)cc2C1(O)c1c[nH]c2ccccc12 (stereo not drawn) 25.9%
COc1ccc2c(CNCCc3ccccc3C)c(C(=O)O)n(Cc3ccccc3C)c2c1 12.8%
O=C(Nc1ccc(O)c(-c2nc3ccccc3o2)c1)c1ccc(-c2cccc(Cl)c2)o1 23.1%
O=C(CSc1ccc(C(F)(F)F)cc1[N+](=O)[O-])NCCOc1ccccc1 -13.2%
Cc1ccc(-c2ccc(CCC(=O)O)n2-c2ccc(C(N)=O)cc2)cc1 24.7%
CCCn1nc(C(=O)OCc2nc(N)nc(Nc3ccccc3C)n2)c2ccccc2c1=O 9.98%
CCCOc1ccc(C2c3c(-c4ccccc4O)n[nH]c3C(=O)N2Cc2cccnc2)cc1 (stereo not drawn) -2.59%
COc1cc(OC)cc(-c2nc3nc(C)c(CCC(=O)Nc4ccc(C)cc4)c(C)n3n2)c1 -11.3%
COc1ccc(NC(=O)C(=O)NCc2ccco2)cc1 19%
COc1cc(NC(=O)CSc2ccc(-c3cccnc3)nn2)cc(OC)c1 -17.4%
Cc1nc2nc(NCc3cccc(Br)c3)[nH]n2c(=O)c1Cc1ccccc1 12.5%
O=C(CSc1oc(-c2ccccc2)nc1S(=O)(=O)c1ccc(Br)cc1)NC1CCCCC1 9.58%
CCOC(=O)c1cnc2c(C)cc(Cl)cc2c1NCCc1ccc(OC)c(OC)c1 15%
COc1ccc(/C=C/c2nc(C#N)c(NCc3ccc(F)cc3)o2)cc1OC 3.83%
CCc1ccc(NC(=O)c2cnc3c(-c4ccccc4)c(C)nn3c2C)cc1 20.4%
Cc1cccc(NC(=O)CSC(N)=O)c1C -0.179%
O=[N+]([O-])c1cc(C(F)(F)F)ccc1NN=C1CCCC1 20.6%
COc1ccc(-c2onc(C)c2C)cc1S(=O)(=O)NCC1CCN(Cc2cccc(F)c2)CC1 9.63%
CNC(=O)c1ccsc1NC(=O)c1ccc(S(=O)(=O)N2CCc3ccccc32)cc1 26.1%
CCc1ccc(NC(=O)CN2CCSc3ccc(S(=O)(=O)N4CCCC4)cc32)cc1 15.8%
CCCCc1nn2c(=O)cc(COC(=O)c3ccc(NC(=O)c4ccccc4C)cc3)nc2s1 6.4%
CCN(CC)S(=O)(=O)c1ccc2c(c1)c(=O)c(C(=O)N1CCN(c3cccc(Cl)c3)CC1)cn2C 15.9%
O=C(c1ccc(C(F)(F)F)cc1)N1CCC(c2nc(-c3ccc(S(=O)(=O)N4CCCC4)cc3)no2)CC1 7.52%
CCc1ccccc1NC(=O)c1sc2nc3c(cc2c1N)CN(Cc1ccccc1)CC3 21%
CCCCCC(=O)Nc1ccc(-c2cn3cccnc3n2)cc1 -7.99%
CCOc1ccc(Nc2nc3c(S(=O)(=O)c4cccc(Cl)c4)nnn3c3ccsc23)cc1 3.41%
Cc1nnc(N2CCC(C(=O)Nc3ccc(F)cc3)CC2)c2nn(-c3ccc(Cl)cc3)c(C)c12 16%
NS(=O)(=O)c1ccc(NC(=O)C(=O)Nc2ccc3nc4n(c(=O)c3c2)CCCCC4)cc1 13.4%
Cn1c(C(=O)Nc2cccc(C(F)(F)F)c2)cc2c(=O)n3ccccc3nc21 15%
COc1ccc(NS(=O)(=O)c2cc3c4c(c2)CC(=O)N4CCC3)cc1Cl 5.28%
CCc1cccc(C)c1Nc1c(-c2ccc(N(C)C)cc2)nc2ncccn12 -4.39%
CC1=NNC(=O)C1CCC(=O)N/N=C\c1cccc(Cl)c1 (stereo not drawn) -7.49%
Cc1nc2ccc(C(=O)N3CCSCC3)cc2s1 2.39%
CCCCNC(=O)CSc1nc2cc3c(cc2c(=O)n1CCCCCC(=O)NCc1ccc2c(c1)OCO2)OCO3 18.1%
COc1ccccc1N1CCN(S(=O)(=O)CCNC(=O)COc2ccc(F)cc2)CC1 5.6%
COc1cccc(CN2CCc3nc(SCC(=O)Nc4ccccc4)[nH]c(=O)c3C2)c1 4.94%
COc1cc(OC)c(NC(=O)Cc2ccc(-n3c(C)nc4cccnc43)cc2)cc1Cl -10.8%
CCOc1cccc2cc(-c3cn4c(n3)sc3cc(C)ccc34)c(=O)oc12 6.67%
Cc1cc(NC(=O)c2ccc(-c3ccc(Cl)cc3)o2)cc(-c2nc3ncccc3o2)c1O 12.2%
CSc1ncc(C(=O)NCc2ccccc2Cl)c(C(F)(F)F)n1 21.1%
NS(=O)(=O)c1ccc(NC(=O)COc2ccc(S(=O)(=O)NC3CCCCC3)cc2)cc1 7.49%
COc1ccc(S(=O)(=O)NCC(c2ccc(N(C)C)cc2)N2CCc3ccccc32)cc1OC (stereo not drawn) -42.7% [at 9.22 µM]
COc1ccc(NC(=O)C2Cc3c(-c4cccc(NC(C)=O)c4)ccnc3O2)cc1OC (stereo not drawn) 10.1%
O=C1CC(c2ccc(F)cc2F)c2cc3c(cc2N1)OCO3 (stereo not drawn) -4.38%
CCOC(=O)c1ccc(NC(=O)CCS(=O)(=O)c2ccc(C)cc2)cc1 0%
Cc1ccc(-n2c(SCC(=O)Nc3cccc(F)c3)nc3c(oc4ccccc43)c2=O)cc1C 6.78%
COc1ccc(C2(Nc3cccc(F)c3)C(=O)c3ccccc3C2=O)cc1 9.65%
Cc1ccc(Cl)cc1NC(=O)Cc1ccc(-n2c(C)nc3cccnc32)cc1 -9.49%
Fc1ccc(-n2ncc3c(Nc4ccc(Oc5ccccc5)cc4)ncnc32)cc1 23.6%
C[C@@H](Nc1nc(-c2ccccc2)nc2c1oc1ccccc12)C(=O)O 1.72%
Cc1ccccc1-c1nc(SCC(=O)N(C)c2ccccc2)c2c(=O)n(C)c(=O)n(C)c2n1 0% [at 9.22 µM]
O=C(c1ccc(CN2CCOCC2)cc1)N1CCN(c2ccccc2F)CC1 3.14%

Potency, active:
COc1ccc(-c2csc(Nc3ccccn3)n2)cc1 3.55 µM
Cc1ccc(C=O)c([B-](F)(F)F)c1 11.2 µM
COc1ccc2c(c1)CCC/C2=N\OC(=O)c1ccccc1F 11.2 µM
CN(C)c1ccnc2sc(C(=O)c3ccccc3)c(N)c12 6.31 µM
CCc1c(-c2ccc(F)cc2)ncn1Cc1cccc(-c2ccccc2)c1 15.8 µM
Clc1ncn(CCOc2ccccc2)c1Cl 17.8 µM
Cc1ccccc1C(=O)OC1OC(=O)C(Cl)=C1Nc1ccccc1 (stereo not drawn) 22.4 µM
CCn1c(COc2ccc(OC)cc2)nnc1SCC(=O)Nc1cc(OC)ccc1OC 17.8 µM
Cc1ccccc1-n1nnnc1SCCCC(=O)c1ccc(F)cc1 35.5 µM
Cc1cc(Cl)ccc1OCc1nc(-c2ccncc2)no1 20 µM
Cc1ccc(-c2ccc(CN3C(C(C)C)C(=O)N(Cc4cn(CCC5OCCO5)nn4)CCS3(=O)=O)cc2)cc1 (stereo not drawn) 31.6 µM
CC(C)c1ccc(NS(=O)(=O)c2cn(C)c(=O)n(C)c2=O)cc1 20 µM
CCCC[C@H]1COCCS(=O)(=O)N1Cc1cccc(Cl)c1 12.6 µM
Cc1cc(C=O)c(C)n1-c1ccc(NC2CCCCC2)c([N+](=O)[O-])c1 35.5 µM
Clc1ccc(CSc2nncn3c2cc2occc23)cc1 25.1 µM
Cc1nnc(-c2ccc(Oc3ccc(C)c(C)c3)c([N+](=O)[O-])c2)o1 20 µM
O=[N+]([O-])c1ccc2oc(-c3cccc(O)c3)nc2c1 7.94 µM

Potency, inactive:
Cc1cccc(NC(=O)C2CCN(S(=O)(=O)c3c(C)noc3/C=C/c3ccco3)CC2)c1
